The record followed here is the supplement of paper PMC9801561.

± gives the standard deviation of the averaged measurements.
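Throughout, for DuctApe activity index of respiration/growth curve (0 no growth to 9 maximum): biolog PM4 phosphorus and sulfur plates, tetrazolium violet dye reduction read in the OmniLog every 15 min, kinetic curves scored by DuctApe, each plate run in triplicate.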

The test system of one experiment is Escherichia coli Nissle 1917. The experiment is described as follows: area under OmniLog respiration curve over 48 h (OmniLog units x h); higher = more growth / nutrient utilisation; extreme values may be limits of the assay. Conditions: nutrient role: C-Source, carbohydrate; incubation: 48 h, 37 °C.
In the case of `Nc1ncnc2c1ncn2[C@H]1C[C@H](O)[C@@H](CO)O1` [2`-Deoxyadenosine], the “area under OmniLog respiration curve” value worked out at 8940 ± 560. The same measure, in the same setting: the figure for `OC[C@H]1O[C@@H](Oc2ccc(O)cc2)[C@H](O)[C@@H](O)[C@@H]1O` [Arbutin] is 4.72. On the same count and under the same terms, the figure for `CO[C@H]1O[C@H](CO)[C@@H](O)[C@H](O)[C@H]1O` [a-Methyl-D-Glucoside] is 4.72. For `C[C@@H](O)[C@H](O)[C@H](O)[C@@H](O)C=O` [D-Fucose], the “area under OmniLog respiration curve” value amounted to 21 ± 25. `OCC(O)CO` [Glycerol]: the “area under OmniLog respiration curve” value stood at 7310 ± 730.

For the compound `OCC1(O)OC[C@H](O)[C@@H](O)[C@@H]1O` (stereo partly drawn) [L-Sorbose], the “area under OmniLog respiration curve” value worked out at 6370 ± 540. Still for that read-out and setting: the figure for `CO[C@H]1O[C@H](CO)[C@@H](O)[C@H](O)[C@@H]1O` [a-Methyl-D-Mannoside] is 16.9 ± 21; for `O[C@@H]1[C@H](O)[C@H](O)CO[C@H]1O` [D-Ribose] it is 9520 ± 880; for `OC[C@H]1O[C@H](O[C@H]2[C@H](O)[C@@H](O)[C@@H](O[C@H]3[C@H](O)[C@@H](O)C(O)O[C@@H]3CO)O[C@@H]2CO)[C@H](O)[C@@H](O)[C@@H]1O` (mixture of isomers) [Maltotriose] it is 8540 ± 380. For the compound `OC[C@@H](O)[C@H](O)[C@@H](O)CO` [Xylitol], the “area under OmniLog respiration curve” value stood at 4.72. Regarding `O=P(O)(O)OC[C@H]1OC(O)(CO)[C@@H](O)[C@@H]1O` (stereo partly drawn) [D-Fructose-6-Phosphate], the “area under OmniLog respiration curve” value is 9900 ± 640. In the case of `OC[C@@H](O)[C@H](O)[C@H](O)[C@@H](O)CO` [Dulcitol], the “area under OmniLog respiration curve” value was found to be 3230 ± 100. Still for that read-out and setting: with `CO[C@@H]1O[C@H](CO)[C@H](O)[C@H](O)[C@H]1O` [b-Methyl-D-Galactoside] the figure was 6290 ± 550.

Still in this experiment, the particulars now being: nutrient role: C-Source, carboxylic acid; incubation: 48 h, 37 °C.
As for `O=C(O)CC(=O)O` [Malonic acid], the “area under OmniLog respiration curve” value was found to be 4.72. Same read-out and setting: the figure for `O=C1CC[C@@H](C(=O)O)O1` [a-Hydroxyglutaric acid-g-Lactone] is 4.72. The same measure, in the same setting: the figure for `O=C(O)CO` [Glycolic acid] is 7210 ± 370; for `O=C(O)[C@@H](O)[C@H](O)[C@H](O)[C@@H](O)C(=O)O` [Mucic acid] it is 8240 ± 630; for `O=C(O)/C=C/C(=O)O` [Fumaric acid] it is 8610 ± 570.

As to `CCCCCC(=O)O` [Caproic acid], the “area under OmniLog respiration curve” value came to 4.72.

With `O=C(O)Cc1ccc(O)cc1` [p-Hydroxyphenyl Acetic acid], the “area under OmniLog respiration curve” value is 40.5 ± 54.

`O=C(O)[C@H]1OC(O)[C@H](O)[C@@H](O)[C@H]1O` (stereo partly drawn) [D-Galacturonic acid]: the “area under OmniLog respiration curve” value was determined as 10200 ± 880. On the same count and under the same terms, with `O=C1O[C@H]([C@@H](O)CO)[C@@H](O)[C@@H]1O` [L-Galactonic acid-g-Lactone] the figure was 10200 ± 640; with `O=C(O)CCC(=O)C(=O)O` [a-Ketoglutaric acid], 5770 ± 360; with `O=C(O)CC(O)C(=O)O` (racemic) [DL-Malic acid], 8150 ± 730.

Still in this experiment, the particulars now being: nutrient role: sole phosphorus source (pyruvate carbon); incubation: 48 h, 37 °C.
In the case of `O=C(O)CP(=O)(O)O` [Phosphono Acetic acid], the “area under OmniLog respiration curve” value turned out to be 143 ± 120. With `O=P(O)(O)OC[C@H]1OC(O)C[C@@H](O)[C@@H]1O` (stereo partly drawn) [2-Deoxy-D-Glucose 6-Phosphate], the “area under OmniLog respiration curve” value worked out at 4.72.

With `Nc1ncnc2c1ncn2[C@@H]1O[C@H](COP(=O)(O)O)[C@@H](O)[C@H]1O` [Adenosine 5`-Monophosphate], the “area under OmniLog respiration curve” value was 9380 ± 770.

In the case of `Nc1ccn([C@@H]2O[C@H](CO)[C@@H](OP(=O)(O)O)[C@H]2O)c(=O)n1` [Cytidine 3`-Monophosphate], the “area under OmniLog respiration curve” value turned out to be 4.72. On the same count and under the same terms, with `Cc1cn([C@H]2C[C@H](O)[C@@H](COP(=O)(O)O)O2)c(=O)[nH]c1=O` [Thymidine 5`-Monophosphate] the figure was 8850 ± 380; with `Nc1ccn([C@@H]2O[C@H](COP(=O)(O)O)[C@@H](O)[C@H]2O)c(=O)n1` [Cytidine 5`-Monophosphate], 8880 ± 960; with `Nc1nc2c(ncn2[C@@H]2O[C@H](COP(=O)(O)O)[C@@H](O)[C@H]2O)c(=O)[nH]1` [Guanosine 5`-Monophosphate], 9210 ± 900.

For the compound `N[C@H](COP(=O)(O)O)C(=O)O` [O-Phospho-D-Serine], the “area under OmniLog respiration curve” value is 9260 ± 670.

The same experiment, now with this note: nutrient role: sole sulfur source (pyruvate carbon); incubation: 48 h, 37 °C.
With `CC(=O)N[C@@H](CS)C(=O)O` [N-Acetyl-L-Cysteine], the “area under OmniLog respiration curve” value came to 55.4 ± 54.

As to `CSCCC(NC(C)=O)C(=O)O` (racemic) [N-Acetyl-D,L-Methionine], the “area under OmniLog respiration curve” value turned out to be 5080 ± 220.

In the case of `NC(CCSCC(N)C(=O)O)C(=O)O` (centres undefined) [Cystathionine], the “area under OmniLog respiration curve” value turned out to be 4100 ± 130.

In the case of `O=S(O)(O)=S` [Thiosulfate], the “area under OmniLog respiration curve” value was 6770 ± 170.

The next experiment has as its system Escherichia coli Nissle 1917. The experiment is described as follows: DuctApe activity index of respiration/growth curve (0 no growth to 9 maximum) (index 0-9); higher = more growth / nutrient utilisation, active = 3 or more; extreme values may be limits of the assay. Conditions: nutrient role: C-Source, carbohydrate; incubation: 48 h, 37 °C.
Regarding `Nc1ncnc2c1ncn2[C@H]1C[C@H](O)[C@@H](CO)O1` [2`-Deoxyadenosine], the DuctApe activity index is 8.67 (active). On the same count and under the same terms, the figure for `OC[C@H]1O[C@@H](Oc2ccc(O)cc2)[C@H](O)[C@@H](O)[C@@H]1O` [Arbutin] is 0 (inactive). Regarding `CO[C@H]1O[C@H](CO)[C@@H](O)[C@H](O)[C@H]1O` [a-Methyl-D-Glucoside], the DuctApe activity index is 0 (inactive). On to `C[C@@H](O)[C@H](O)[C@H](O)[C@@H](O)C=O` [D-Fucose], for which the DuctApe activity index was 0 (inactive). Same read-out and setting: the figure for `OCC(O)CO` [Glycerol] is 7.67 (active); for `OCC1(O)OC[C@H](O)[C@@H](O)[C@@H]1O` (stereo partly drawn) [L-Sorbose] it is 7 (active); for `CO[C@H]1O[C@H](CO)[C@@H](O)[C@H](O)[C@@H]1O` [a-Methyl-D-Mannoside] it is 0 (inactive). Same read-out and setting: with `O[C@@H]1[C@H](O)[C@H](O)CO[C@H]1O` [D-Ribose] the figure was 8.67 (active); with `OC[C@H]1O[C@H](O[C@H]2[C@H](O)[C@@H](O)[C@@H](O[C@H]3[C@H](O)[C@@H](O)C(O)O[C@@H]3CO)O[C@@H]2CO)[C@H](O)[C@@H](O)[C@@H]1O` (mixture of isomers) [Maltotriose], 8 (active).

As to `OC[C@@H](O)[C@H](O)[C@@H](O)CO` [Xylitol], the DuctApe activity index was 0 (inactive). Still for that read-out and setting: the figure for `O=P(O)(O)OC[C@H]1OC(O)(CO)[C@@H](O)[C@@H]1O` (stereo partly drawn) [D-Fructose-6-Phosphate] is 9 (active). `OC[C@@H](O)[C@H](O)[C@H](O)[C@@H](O)CO` [Dulcitol]: the DuctApe activity index was 6 (active). The same measure, in the same setting: the figure for `CO[C@@H]1O[C@H](CO)[C@H](O)[C@H](O)[C@H]1O` [b-Methyl-D-Galactoside] is 7 (active).
